High-throughput results deposited in PubChem by several laboratories.
Sampled rows, rich in hits. Any-hit rate of the full collection: about 2.8%.
TRPM1 prom inh = inhibitors of MITF-driven TRPM1 promoter in melanoma cells; AID 488899; inhibition, % at 12.5 µM; 330,000 compounds, 0.83% hits; SK-MEL-5 TRPM1 promoter luciferase, 24 h;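 active = mean inhibition across replicates of 60% or more, whatever share of single replicates reaches that level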
Shn3 3UTR inh = Schnurri-3 reporter inhibition in Clone20 osteoblasts. 360,000 compounds, 0.52% hits. inhibition, % at 12.5 µM. Clone20 osteoblast Shn3 3'UTR firefly luciferase, 24 h;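 active = mean inhibition of at least 75% with every replicate also reaching 75%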
KKLEB cytotox = CF airway cell cytotoxicity counter-screen | KKLEB CF airway cells viability, ATPlite luminescence, overnight; hits give low values; cells stimulated with P. aeruginosa culture filtrate | activity change (cytotoxicity), % at 5 µM | 360,000 compounds, 0.36% hits | AID 602141;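 active = corrected activity change at or below -50% at 5 µM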
CF NFkB inh = inhibitors of cystic fibrosis induced NF-kB; AID 588850; KKLEB NF-kB-GFP reporter, PAF-induced, GFP fluorescence overnight; 360,000 compounds, 0.86% hits; inhibition, % at 5 µM;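 active = at least 50% inhibition at 5 µM, scaled per plate between neutral and stimulator controls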;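 note: PAF is a Pseudomonas aeruginosa culture filtrate used as stimulus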
Peg3 promoter = inhibitors of Peg3 promoter. AID 588405. inhibition, % at 20 µM. HeLa PEG-Prom luciferase reporter, luminescence, overnight. 360,000 compounds, 1.7% hits;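 active = inhibition of at least 50% at 20 µM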
HIF-2a inh = HIF-2a inhibition | 786-0 RCC cells HIF-2a reporter, luciferase luminescence, overnight | 360,000 compounds, 0.72% hits | inhibition, % at 18.8 µM | AID 624352;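 active = inhibition of the luminescence signal of 40% or more relative to plate controls, in a single-dose primary screen at 18.75 µM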
Hits are given with their value; 0 = inactive; - = no result given.

SMILES | TRPM1 prom inh | Shn3 3UTR inh | KKLEB cytotox | CF NFkB inh | Peg3 promoter | HIF-2a inh
Cc1cc(-c2ccccc2)n(-c2cc(N/N=C/c3ccccc3O)ncn2)n1 | 0 | 89 | -54 | 74 | 0 | 47
Cc1cc(NC(=O)Cn2nc(C(=O)O)c3ccccc3c2=O)c([N+](=O)[O-])cc1C | 0 | 0 | 0 | 0 | 0 | 0
COc1cc(C(=O)O/N=C(\N)Cc2ccc([N+](=O)[O-])cc2)cc(OC)c1OC | - | 0 | 0 | 0 | 0 | 0
Cc1cccc(Oc2cc(NC(=O)c3ccccc3)cc([N+](=O)[O-])c2)c1 | 0 | 87 | 0 | 0 | 0 | 0
COc1cc(C(C(=O)NC2CCCC2)N(Cc2ccco2)C(=O)c2snc(C(N)=O)c2N)cc(OC)c1OC (configuration not stated) | 0 | 0 | 0 | 0 | 0 | 0
Cc1cc(C)c(S(=O)(=O)N2CCN(C(=O)c3cc(=O)[nH]c4ccccc34)CC2)c(C)c1 | 0 | 0 | 0 | 0 | 0 | 0
NC1=NC(=O)/C(=C\c2cccnc2)S1 | 0 | 0 | 0 | 52 | 0 | 0
CCN1C(=O)CC2CCCC1C2 (configuration not stated) | 0 | 95.4 | 0 | 0 | 0 | 0
COc1ccc(-c2cc(=O)c3c(OC)c(OC)c(OC)c(OC)c3o2)cc1OC | 0 | 0 | 0 | 0 | 0 | 0
COc1ccc(C(=O)Cn2c(NCCCO)nc3ccccc32)cc1 | - | 0 | 0 | 0 | 0 | 0
CC(C)C[C@H]1CNC(=S)N1C[C@H]1CCCN1C[C@H](Cc1ccc(O)cc1)N1C[C@H](Cc2ccc(O)cc2)N(CCc2ccccc2)C1=S | - | 0 | 0 | 0 | 93.7 | 0
Cc1cccc(Nc2ncnc(N)c2[N+](=O)[O-])n1 | 0 | 0 | 0 | 0 | 0 | 0
Cc1ccc(N=C2SC(C(=O)Nc3ccc(OC(F)(F)F)cc3)C(N)=C2C(=O)Nc2c(C)cc(C)cc2C)cc1 (configuration not stated) | 0 | 0 | -59.9 | 72.1 | 0 | 0
Cc1ccc2nc(-c3ccc(N)cc3)sc2c1 | 0 | 0 | -56 | 0 | 0 | 0
CCN1CCN(c2cc(SC(C)C)nc(-c3ccc(OC)cc3)n2)CC1 | 0 | 0 | 0 | 0 | 53 | 0
CCCNC(=O)C1(C)CCCN(CC(=O)c2ccccc2OC)C1 (configuration not stated) | - | 0 | 0 | 0 | 0 | 0
O=C(CCCc1ccccc1)NCCc1ccccc1 | 0 | 0 | 0 | 0 | 0 | 0
O=c1cc(-c2ccccc2Cl)oc2c(NS(=O)(=O)c3ccccc3C(F)(F)F)ccc(O)c12 | 0 | 0 | 0 | 0 | 0 | 0
CC/C(=C(\c1ccccc1)c1ccc(OCCN(C)C)cc1)c1ccccc1 | 0 | 0 | 0 | 0 | 70.7 | 0
CC(=O)Nc1ccc(SCC(=O)NC(=O)c2ccc(S(=O)(=O)N(C)C)cc2)cc1 | 0 | 0 | 0 | 0 | 0 | 0
COc1ccc(-c2ccc3[nH]c4c(c3c2)CCN2C(=O)[C@@H]([C@H](C)O)[C@@H](N(C)C(=O)Nc3ccc(F)cc3)C[C@@H]42)cc1 | - | 0 | 0 | 0 | 95.3 | 0
C[C@H]1CCC/C=C/[C@@H]2C[C@H](O)C[C@H]2[C@H](O)[C@H](S(=O)c2ccc(O)cc2)CC(=O)O1 (some centres not stated) | 83 | 87 | 0 | 66 | 52 | 0
CCCCC(CC)CN1CN(CC(CC)CCCC)CC(C)(N)C1 (configuration not stated) | 0 | 0 | 0 | 0 | 102.8 | 0
CCc1ccc(C(=O)NNC(=O)c2ccc(OCC(=O)N3CCOCC3)c(OC)c2)cc1 | 0 | 0 | 0 | 0 | 0 | 0
CCOC(=O)N1CCN(C2=C(NS(=O)(=O)c3ccc(Br)cc3)C(=O)c3ccccc3C2=O)CC1 | - | 0 | 0 | 58.5 | 0 | 0
SMILES | TRPM1 prom inh | Shn3 3UTR inh | KKLEB cytotox | CF NFkB inh | Peg3 promoter | HIF-2a inh
CC1CCC2C(=O)N(c3ccc(Cc4ccncc4)cc3)C(=O)C2C1 (configuration not stated) | 0 | 87 | 0 | 0 | 0 | 0
CC1=CC(C)(C)N(S(=O)(=O)c2ccc(C)cc2)c2cc(C)ccc21 | 0 | 0 | 0 | 51 | 0 | 0
Nc1ccc2c(Cl)cc(Cl)cc2c1 | - | 0 | 0 | 0 | 0 | 0
COC(=O)c1nn(-c2ccc(-c3ccccc3)cc2)cc1O | 73.1 | 0 | 0 | 0 | 0 | 0
COc1ccccc1-c1noc(CCCC(=O)N2CCOCC2)n1 | - | 0 | 0 | 0 | 0 | 0
Cc1nc(NCCc2ccc(F)cc2)c(C#N)c(C)c1[N+](=O)[O-] | 0 | 0 | 0 | 0 | 51 | 0
CCOc1ccc(-n2c(-c3ccc(OC)cc3)c[n+]3c2CCCCC3)cc1 | 77.3 | 85.4 | 0 | 0 | 0 | 0
COCCCN1CC(=O)N2Cc3[nH]c4ccccc4c3C[C@H]2C1=O | 0 | 0 | 0 | 0 | 0 | 0
COc1cc(C(=O)O/N=C2/C=C(C)C(=O)C=C2C)cc(OC)c1OC | 0 | 0 | 0 | 0 | 0 | 0
